Screens as filed in PubChem.
TAR Tat displ: HIV-1 TAR-Tat binding disruption; HIV-1 TAR RNA, Tat peptide displacement FRET; hits give high values; z-score (no concentration beside the values); hit rate 0.6% among 100,000; AID 1259389; active = z-score of 3 or more in at least 2 runs
CDC25B-CDK2 inh: human CDC25B-CDK2/CyclinA binding inhibition; HTRF CDC25B-CDK2/CyclinA binding, anti-His/anti-Flag; hits give high values; hit rate 0.72% among 94,000; z-score (test concentration not listed); P30305+P24941; AID 1259370; in the data active = z-score above about 3.2
Hits are given with their value; i = inactive; nt = not tested or not shown. Rows were chosen to be rich in hits. Some 0.93% of all compounds tested hit in one or more screens of this group.

SMILES	TAR Tat displ	CDC25B-CDK2 inh
Oc1ccc2ccccc2c1C1Nc2cccc3cccc(c23)N1	14.8	i
Cc1ccc(OCc2cc(=O)n3nc(-c4ccccc4)sc3n2)cc1C	4.47	i
Cc1ccccc1N1CSC2=C(C#N)C(c3ccccc3)CC(=O)N2C1 (stereo unspecified)	i	5.36
O=S(=O)(c1ccccc1)c1cnc2ccc(Cl)cc2c1N1CCCC1	i	i
CCCCN1C(=O)C(=O)N(CCCC)C1=S	i	nt
O=C(CN1C(=O)c2ccc([N+](=O)[O-])cc2C1=O)Nc1ccc2ccccc2c1	nt	6.69
O=C(Nc1ccc(F)cc1)c1cccs1	i	nt
CCCCC(=O)Nc1nc2nc(C)c(Cl)c(=O)n2[nH]1	i	i
O=C1C2=C(NC3=C(C(=O)c4ccccc43)C23C(=O)Nc2ccccc23)c2ccccc21	nt	12.3
COc1ccccc1C1Oc2ccccc2C2CC(c3cccnc3)=NN21 (stereo unspecified)	3.5	i
Cc1c(C(=O)Nc2ccc(F)cc2)sc2nc[nH]c(=O)c12	i	nt
CC1CCc2c(cnc3c(C(=O)NC4CCCCC4C)cnn23)C1 (stereo unspecified)	i	nt
CCOc1ccc(C2(O)CSC3=C(C#N)C(c4ccc(OC(C)C)cc4)CC(=O)N32)cc1 (stereo unspecified)	nt	i
O=C(NC1CCCc2ccccc21)C1CCN(c2ncnc3c2nc2n3CCCCC2)CC1 (stereo unspecified)	i	nt
COc1ccc(CN2CSC3=C(C#N)C(c4ccc(Cl)cc4)CC(=O)N3C2)cc1 (stereo unspecified)	i	3.8
COc1ccc(C2CC(=O)N3CN(c4ccc(Br)cc4)CSC3=C2C#N)c(OC)c1 (stereo unspecified)	i	6.42
CC(C)=CC[C@@H](OC(=O)C=C(C)C)C1=CC(=O)c2c(O)ccc(O)c2C1=O	22.8	nt
O=C(Cn1cc(S(=O)(=O)c2ccccc2)c(=O)c2cc(F)ccc21)Nc1ccc2c(c1)OCCO2	i	i
O=C(NCC(c1ccco1)S(=O)(=O)c1ccccc1)c1cccs1 (stereo unspecified)	i	nt
CCOc1ccc(C2/C(=C(/O)c3ccc(C)cc3)C(=O)C(=O)N2c2cccnc2)cc1 (stereo unspecified)	i	i
O=C1c2ccccc2C(=O)c2c(O)c(O)cc(O)c21	i	nt
CCOc1cc(C2CC(=O)N3CN(c4ccccc4)CSC3=C2C#N)cc(Br)c1O (stereo unspecified)	30.6	8.8
O=C(NCc1cccnc1)c1noc2ncnc(N3CCCC3)c12	i	nt
CC1(C(=O)NC2CCCCC2)Cn2c(cc3occc32)C(=O)N1C1CCCCC1 (stereo unspecified)	i	nt
N#CC1=C2SCN(Cc3ccco3)CN2C(=O)CC1c1ccc(F)cc1 (stereo unspecified)	i	5.97
SMILES	TAR Tat displ	CDC25B-CDK2 inh
O=C(O[C@@H]1Cc2c(O)cc(O)cc2O[C@@H]1c1cc(=O)c(O)c2c(O)c(O)cc([C@H]3Oc4cc(O)cc(O)c4C[C@H]3O)c2c1)c1cc(O)c(O)c(O)c1	30.4	nt
COc1ccc(Br)cc1C1CC(=O)N2CN(C3CCCCC3)CSC2=C1C#N (stereo unspecified)	i	i
CCOc1ccc(-c2n[nH]c3c2C(c2ccc(OC)cc2OC)NC3=O)cc1 (stereo unspecified)	i	i
O=C(/C=C/c1cccs1)NC(=S)NCc1ccccc1	nt	i
COCCCNc1nc2c(S(=O)(=O)c3ccccc3)nnn2c2ccccc12	i	i
NC(=O)c1ccccc1Sc1ccccc1[N+](=O)[O-]	nt	i
O=C1c2nc3ccccc3c(C(=O)N(Cc3ccco3)C3CCCC3)c2CN1C1CCCCC1	i	nt
C=CCN1C(=O)C2(/C(=C(/O)c3ccc(F)cc3)C(=O)C(=O)N2CC2CCCO2)c2ccccc21 (stereo unspecified)	nt	i
Cc1cc(C)cc(S(=O)(=O)c2cn(C)c3cc(N4CCOCC4)c(F)cc3c2=O)c1	i	nt
O=S(=O)(c1ccc(Cl)c(Cl)c1)c1ccc(Cl)c(Cl)c1	nt	i
Cc1cccc(CSc2nc3c(c(=O)[nH]2)C(c2ccc(OC(C)C)cc2)CC(=O)N3)c1 (stereo unspecified)	i	i
CCCN1C(=O)C2(/C(=C(/O)c3ccc(C)c(F)c3)C(=O)C(=O)N2CC2CCCO2)c2ccccc21 (stereo unspecified)	i	i
ON=C(c1nc2ccccc2[nH]1)c1nc2ccccc2[nH]1	nt	i
O=c1nc(/C=C/c2ccc(O)c(O)c2)oc2ccccc12	18	i
C=CCNC(=O)Nc1ccc2nc(-c3ccccc3)c(-c3ccccc3)nc2c1	nt	i
COc1cc(OC)c(NC(=O)Nc2sc3nc4n(c(=O)c3c2C)CCC(C)CC4)cc1Cl (stereo unspecified)	i	11
Cn1c2c(c(=O)[nH]c1=O)C(c1ccc([N+](=O)[O-])o1)C1=C(N2)c2ccccc2C1=O (stereo unspecified)	3.6	i
Cc1cn2c(=O)c(S(=O)(=O)Nc3ccc(Cl)cc3)c(C)nc2s1	i	nt
CCOc1cc(CNc2ccc3[nH]c(=O)[nH]c3c2)cc(Br)c1OC	i	6.1
O=c1cc2nc(-c3cccs3)nc(SCc3ccc(Br)cc3)n2[nH]1	27.3	nt
CCN1C(=O)c2cccc3c(S(=O)(=O)NC(Cc4ccccc4)C(=O)O)ccc1c23 (stereo unspecified)	i	i
Cc1sc2c(c1C)CSC(C(=O)NCCN1CCCC1)=C2	6.3	nt
COc1ccc2c(c1)OCC(Cc1ccc(OC)c(OC)c1)C2=O (stereo unspecified)	14.3	nt
O=C(O)CNC(=O)CCCCC(=O)NCC(=O)O	nt	10.4
CC1O[P+]2(OC1C)OC(C)C(C)O2 (stereo unspecified)	nt	5.15
SMILES	TAR Tat displ	CDC25B-CDK2 inh
COc1cccc(C2CC(=O)N3CN(C)CSC3=C2C#N)c1OC (stereo unspecified)	i	4.3
Cc1c2c(=O)n(-c3nc4ccccc4s3)[nH]c2cc(=O)n1Cc1ccc(C(=O)O)cc1	23.9	i
CC(C)Cc1nn2c(=O)cc(CSc3nc4ccc(NC(=O)c5ccco5)cc4s3)nc2s1	i	nt
CNC(=O)C(C)n1sc2ccccc2c1=O (stereo unspecified)	i	i
O=C(COC(=O)c1cccs1)c1ccc(Cl)cc1	nt	17
Cc1ccc2nc3sc(C(=O)Nc4cc(C)on4)cc3cc2c1	i	nt
CC(CCc1ccccc1)N1C(=S)NC2C=C(Cl)C=CC21 (stereo unspecified)	nt	3.6
CCc1cc(N2CCN(c3cccc(C)c3C)CC2)n2ncnc2n1	i	i
N#CC1=C2SCN(Cc3ccccc3)CN2C(=O)CC1c1ccc(Br)cc1 (stereo unspecified)	i	i
Brc1ccc(CNc2n[nH]c(-c3ccco3)n2)cc1	i	i
CC(C)N(C(=S)Nc1ccc2nc3c4ccccc4c4ccccc4c3nc2c1)C(C)C	nt	10.1
CCOC(=O)c1cc(S(=O)(=O)N(C)CC(=O)N2CCC(C)CC2)cn1C	i	nt
CC(=O)N1CCN(CCn2c(C)c3c(=O)n(-c4nc5ccccc5s4)[nH]c3cc2=O)CC1	i	i
CCc1cc2c3c([nH]c2cc1S(=O)(=O)Nc1ccc(Cl)cc1F)CCCC3=O	4.3	nt
CC1CCC(NS(=O)(=O)c2ccc3[nH]c(=O)ccc3c2)CC1 (stereo unspecified)	32	nt
Cc1cccc2c1N[C@H](c1ccc(C(=O)O)cc1)C1CC=CC21 (stereo partly specified)	i	6.75
CC1(C)CC(=O)c2c(oc3ccc(NS(=O)(=O)c4ccc(Br)cc4)cc23)C1	i	i
O=C(CSc1ncnc2c1sc1cccc(F)c12)NCc1ccco1	i	nt
CSc1nc2c(c(Nc3ccc(O)c(C(=O)O)c3)n1)CCC2	17.9	i
C=Cc1c(C)/c2[n-]/c1=C\c1[n-]c(c(CC)c1C)/C=c1\[n-]c3c(c1C)C(=O)C(C(=O)[O-])C=3c1[n-]c(c(C)c1CCC(=O)[O-])\C=2.[Cu].[Na+].[Na+] (stereo unspecified)	23.1	nt
CC1CCN(S(=O)(=O)c2ccc3c(c2)oc(=O)n3CC(=O)NC(C)(C)C)CC1	nt	i
CS(=O)(=O)Nc1cccc(C2=NN(C(=O)c3cccs3)C(c3ccc(F)cc3)C2)c1 (stereo unspecified)	nt	i
Cc1ccc(CSc2nc(-c3cccs3)nc3cc(=O)[nH]n23)cc1	i	nt
Cc1cccnc1NC(=O)Nc1ccc2c(c1)N(C)C(=O)CS2	i	i
O=c1[nH]cc(C(F)(F)F)cc1Cl	nt	i
CC(=O)C(C(C)=O)C1=C([N+](=O)[O-])C(=O)C(=O)c2ccccc21	nt	3.5
O=C(Nc1nc(-c2cccs2)ns1)c1ccc(F)cc1	i	i
O=C1Nc2ccccc2C(O)(C(=O)N2CCN(c3ccccn3)CC2)N1c1ccccc1 (stereo unspecified)	nt	i
